Compound activity: PubChem, several laboratories
Shown are actives, neighbours in structure and some others; about 13% of the full set was active somewhere.
WT yeast gro inh = growth inhibition of WT strain, primary screen, mitochondrial fusion inhibitor project, WT and mutant strains, chemical genetic | 190,000 tested, 2.1% active | inhibition, % at 10 µM | mitochondrial fusion phenotypic screen; in the data active means inhibition above about 58%; tested in S. cerevisiae
Lmaj promast = Leishmania major promastigote growth inhibition, primary screen. 200,000 tested, 9% active. Leishmania major promastigotes, resazurin fluorescence viability. inhibition, % at 10 µM; in the data active means inhibition above about 50%;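 further: promastigotes grown with compound for 44 hours at 28 °C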
CHOP inh = inhibitors of CHOP promoter induction, primary screen, cell-based, unfolded protein response, luciferase reporter; AID 2732, 2010; inhibition, % at 10 µM; 220,000 tested, 3.8% active; CHO-K1 CHOP-promoter luciferase, tunicamycin-induced, 15-18 h;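 active means compounds that reduced the stress-induced luciferase reporter signal by more than about 70% of percent inhibition, limit read from the data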
RAM network inh = inhibitors of the yeast RAM network, primary screen, dse1pr::URA3 reporter, 5-FOA selection; S. cerevisiae dse1pr::URA3 reporter, 5-FOA growth OD615, 2 d; analog-sensitive cbk1-as2 kinase mutant strain; inhibition, % at 50 µM; 190,000 tested, 1.8% active; AID 868, 2007;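 active means inhibition above a set limit, 3 SD over mean compound inhibition, cut at about 8.4% in these data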;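 further: inhibition rescues growth on 5-FOA so higher OD means more RAM inhibition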
Numbers stand for hits.

For COc1cc(/C=N/NC(=O)CC2(C)OCCCO2)ccc1OCc1ccc(Cl)cc1Cl the results were WT yeast gro inh inactive, Lmaj promast inactive, CHOP inh inactive and RAM network inh inactive.
Screening CC1=CC(=O)c2c(O)ccc(O)c2C1=O returned WT yeast gro inh inactive, Lmaj promast 98, CHOP inh 106 and RAM network inh inactive.
Screening CC(C)(C)c1cc(NC(=O)CCSc2nnc3ccccn23)cc(C(C)(C)C)c1 returned WT yeast gro inh inactive, Lmaj promast inactive, CHOP inh 88 and RAM network inh inactive.
Nc1nc(SCC(=O)Nc2ccc([N+](=O)[O-])cc2)n[nH]1 was read as WT yeast gro inh inactive, Lmaj promast inactive, CHOP inh inactive and RAM network inh inactive.
For FC(F)(F)Oc1ccc(Nc2nc3ccccc3o2)cc1 the results were WT yeast gro inh inactive, Lmaj promast inactive, CHOP inh 91 and RAM network inh inactive.
Screening O=C(c1cccnc1)N1CCN(C/C=C/c2ccccc2)CC1 returned WT yeast gro inh inactive, Lmaj promast inactive, CHOP inh inactive and RAM network inh inactive.
For CCOC(=O)c1c(CC(C)C)csc1NC(=O)COC(=O)c1cc(OC)c(OC)cc1[N+](=O)[O-] the results were WT yeast gro inh inactive, Lmaj promast inactive, CHOP inh inactive and RAM network inh inactive.
`COc1ccc(NC(=O)Cn2nnc(-c3ccccc3NC(=O)c3ccco3)n2)cc1` gave WT yeast gro inh inactive, Lmaj promast inactive, CHOP inh 82 and RAM network inh inactive.
O=C(/C=C/c1ccc2c(c1)OCO2)NCCSCc1ccc(Cl)cc1 was read as WT yeast gro inh inactive, Lmaj promast inactive, CHOP inh inactive and RAM network inh inactive.
Screening CC(NCc1ccc(N(C)C)cc1)C1CC2CCC1C2 (configuration not stated) returned WT yeast gro inh inactive, Lmaj promast 98, CHOP inh inactive and RAM network inh inactive.
Screening CCc1c(C)nc(Nc2nc(C)c3cc(OC)ccc3n2)[nH]c1=O returned WT yeast gro inh inactive, Lmaj promast 98, CHOP inh inactive and RAM network inh inactive.
N=c1n(Cc2ccccc2)c2ccccc2n1CC(O)COc1ccccc1 (configuration not stated) was read as WT yeast gro inh inactive, Lmaj promast 100.4, CHOP inh inactive and RAM network inh inactive.
For CC(=O)C(Cl)C(=O)Nc1ccccc1 (configuration not stated) the results were WT yeast gro inh inactive, Lmaj promast inactive, CHOP inh 83 and RAM network inh inactive.
Screening CCCC(=O)Oc1ccc(N(C(=O)CCC)S(=O)(=O)c2cccc([N+](=O)[O-])c2)cc1 returned WT yeast gro inh inactive, Lmaj promast inactive, CHOP inh inactive and RAM network inh inactive.
CCOc1c2ccc(C(=O)NCc3ccco3)cc2nn1CC was read as WT yeast gro inh inactive, Lmaj promast inactive, CHOP inh inactive and RAM network inh inactive.
Screening Cc1cc(C(=O)COC(=O)c2ccc[nH]c2=O)c(C)n1-c1ccccc1 returned WT yeast gro inh inactive, Lmaj promast 70.7, CHOP inh 70.3 and RAM network inh inactive.
For CC(N)=NCCCC[C@@H](N)C(=O)O the results were CHOP inh inactive.
`CCC(C)(C)NC(=O)C(c1cccnc1)N(C(=O)c1csnn1)c1ccccc1` (configuration not stated) gave WT yeast gro inh inactive, Lmaj promast inactive, CHOP inh inactive and RAM network inh inactive.
`COc1ccc(C(=O)NC(=S)NNC(=O)c2ccc(NC(=O)C(C)C)cc2)cc1` gave WT yeast gro inh inactive, Lmaj promast 71, CHOP inh inactive and RAM network inh inactive.
For COc1ccc(C(=O)NC(C(=O)NCC(=O)Nc2c(C)cccc2C)C(C)C)cc1 (configuration not stated) the results were WT yeast gro inh inactive, Lmaj promast 67, CHOP inh inactive and RAM network inh inactive.
For CCOc1ccccc1NC(=O)/C(C#N)=C/c1c(C)nn(-c2ccccc2)c1Cl the results were WT yeast gro inh inactive, Lmaj promast 81.6, CHOP inh inactive and RAM network inh inactive.
Screening Cc1ncsc1CCSc1nc2ccccc2c(=O)n1C returned WT yeast gro inh inactive, Lmaj promast inactive, CHOP inh inactive and RAM network inh inactive.
O=C(C1=C[C@H](c2ccc(C(F)(F)F)cc2)C[C@H](OCc2ccc(CO)cc2)O1)N1CCN(Cc2ccc3c(c2)OCO3)CC1 was read as WT yeast gro inh inactive, Lmaj promast inactive, CHOP inh inactive and RAM network inh inactive.
For O=C(O)c1ccc2cccnc2c1O the results were CHOP inh inactive.
For Fc1ccc(NC(=S)N2CCCC2)cc1Cl the results were WT yeast gro inh inactive, Lmaj promast 95, CHOP inh inactive and RAM network inh inactive.
CCOC(=O)C1CCCN(C(=O)c2csc(-c3ccc4c(c3)CCO4)n2)C1 (configuration not stated) was read as CHOP inh inactive.
CC1CCCCC1NC(=O)c1ccc(S(=O)(=O)NCC2CCCO2)cc1 (configuration not stated) was read as WT yeast gro inh inactive, Lmaj promast inactive, CHOP inh inactive and RAM network inh inactive.
For O=C(Cc1cccs1)Nc1nnc(SCc2ccc(Br)cc2)s1 the results were WT yeast gro inh inactive, Lmaj promast inactive, CHOP inh 76 and RAM network inh inactive.
CN(C(=O)COc1ncnc2sccc12)c1ccccc1 was read as WT yeast gro inh inactive, Lmaj promast inactive, CHOP inh inactive and RAM network inh inactive.
CCCN(CCC)CCCNS(=O)(=O)c1cc(Br)cc2c1N(C(C)=O)CC2 was read as WT yeast gro inh inactive, Lmaj promast 87, CHOP inh inactive and RAM network inh inactive.
`CCOC(=O)N1CCC(NS(=O)(=O)c2ccc(C#N)cc2)CC1` gave CHOP inh inactive.
OCC1(CCc2ccccc2)CCN(Cc2cc(F)ccc2-n2cccn2)CC1 was read as WT yeast gro inh inactive, Lmaj promast inactive, CHOP inh inactive and RAM network inh inactive.
For O=C(CCN1C(=O)C2C3C=CC(C3)C2C1=O)N1CCN(c2ccccn2)CC1 (configuration not stated) the results were WT yeast gro inh inactive, Lmaj promast inactive, CHOP inh inactive and RAM network inh inactive.
CC(=O)N(C)C(c1ccc(N(C)C)cc1)c1nnnn1-c1c(C)cccc1C (configuration not stated) was read as WT yeast gro inh inactive, Lmaj promast inactive, CHOP inh inactive and RAM network inh inactive.
Screening CC(C)[C@H](NC(=O)c1ccc(C(C)(C)C)cc1)C(=O)Nc1nnc(C2CC2)s1 returned WT yeast gro inh inactive, Lmaj promast 84, CHOP inh inactive and RAM network inh inactive.
`COc1ccc(/C=C2\SC(=NCc3ccccc3)N(Cc3ccccc3)C2=O)cc1OC` gave WT yeast gro inh inactive, Lmaj promast inactive, CHOP inh inactive and RAM network inh 9.4.
`COc1ccc(N(CC(=O)NCCC2=CCCCC2)S(=O)(=O)c2ccc(C)cc2)cc1OC` gave WT yeast gro inh inactive, Lmaj promast 85, CHOP inh inactive and RAM network inh inactive.
